Laboratory results published in PubChem BioAssay (NCI).
“And” between values parts separate entries of the source, which are not always exact repeats. Equal entries are not always repeated. Compounds without any hit were thinned out: in the full panel of roughly 79,000, 15% have a hit. The source holds several records for some structures; these can differ, active in one and inactive in another. The source made the active and inactive calls. Cut-off read from the data, not from the text of the source: active = growth inhibition above about 70%; inactive = the rest.

Columns and labels:
[1] = NCI Yeast Anticancer Drug Screen. Data for the rad50 strain (AID 155);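 note: 0% = growth of vehicle-only cultures of the same strain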; details: S. cerevisiae rad50 strain growth inhibition, stronger effect = higher value
Procedure, shortened: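 Yeast carrying a defined DNA repair defect were exposed to test compounds, and growth was compared with vehicle-treated controls to give percent inhibition.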

[2] = NCI Yeast Anticancer Drug Screen. Data for the mec2-1 strain (AID 157); details: S. cerevisiae mec2-1 strain, stronger effect = higher value
Procedure, shortened: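 Compounds were applied to mec2-1 yeast cells. Their growth was then compared with that of vehicle-treated cultures to give growth inhibition.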

[3] = NCI Yeast Anticancer Drug Screen. Data for the sgs1 mgt1 strain (AID 161);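 note: 0% = growth of cultures given vehicle only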; details: S. cerevisiae sgs1 mgt1 strain, stronger effect = higher value
Procedure, shortened: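 This yeast growth screen uses a strain with defined DNA-repair lesions; compound-treated growth is compared with vehicle-treated growth.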

[4] = NCI Yeast Anticancer Drug Screen. Data for the cln2 rad14 strain (AID 165);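 note: 0% = growth equal to vehicle treated cultures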; details: S. cerevisiae cln2 rad14 strain, stronger effect = higher value
Procedure, shortened: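 Strain: cln2 rad14 yeast, altered in cell cycle control and DNA damage repair. Read-out: growth inhibition vs vehicle.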

[5] = NCI Yeast Anticancer Drug Screen. Data for the bub3 strain (AID 167); details: S. cerevisiae bub3 mutant strain, stronger effect = higher value
Procedure, shortened: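 Compounds were applied to a genetically altered yeast strain carrying a cell-cycle control defect. Growth inhibition was scored against vehicle-treated controls.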

[6] = NCI Yeast Anticancer Drug Screen. Data for the mlh1 rad18 strain (AID 175); details: S. cerevisiae mlh1 rad18 strain growth inhibition, stronger effect = higher value
Procedure, shortened: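 A repair-deficient yeast strain is exposed to test compound, and growth is scored relative to vehicle-treated controls.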

[7] = at 5.0 µM (retest, dose inferred, filed as 0.5)
[8] = at 50.0 µM (retest, dose inferred, filed as 5.0)

Measured: growth inhibition

CC(CCc1nc2ccccc2s1)(c1ccc(O)cc1)c1ccc(O)cc1
active: [1]; [8] 99% | [1]; at 50.0 µM 99.5% | [2]; [8] 100% | [2]; at 50.0 µM 99.7% | [3]; [8] 100% | [3]; at 50.0 µM 99.3% | [4]; [8] 99% | [4]; at 50.0 µM 98.3% | [5]; [8] 99% | [5]; at 50.0 µM 99.2% | [6]; [8] 100% | [6]; at 50.0 µM 99.2%
inactive: [1]; [7] 27% | [2]; [7] -5% | [3]; [7] 15% | [4]; [7] 6% | [5]; [7] -12% | [6]; [7] 11%

COc1ccc(COc2ccc(C(=O)CCN3CCOCC3)cc2)cc1
inactive: [1]; [7] 47% | [1]; [8] 62% | [2]; [7] 38% | [3]; [7] 61% | [4]; [7] 40% | [4]; [8] 46% | [5]; [7] 51% | [6]; [7] 51%
active: [1]; at 50.0 µM 96.8% | [2]; [8] 80% | [2]; at 50.0 µM 96.5% | [3]; [8] 87% | [3]; at 50.0 µM 97% | [4]; at 50.0 µM 93.8% | [5]; [8] 80% | [5]; at 50.0 µM 97.4% | [6]; [8] 77% | [6]; at 50.0 µM 96.8%

Fc1ccc2nc3ccccc3nc2c1
active: [1]; at 50.0 µM 77.5% | [6]; at 50.0 µM 76.3%
inactive: [1]; [7] 3% | [1]; [8] 40% | [2]; [7] 5% | [2]; [8] 27% | [2]; at 50.0 µM 49.2% | [3]; [7] 0% | [3]; [8] 10% | [3]; at 50.0 µM 22.6% | [4]; [7] -6% | [4]; [8] 10% | [4]; at 50.0 µM 29.5% | [5]; [7] 5% | [5]; [8] 24% | [5]; at 50.0 µM 42.5% | [6]; [7] 2% | [6]; [8] 27%

Fc1cccc(CSC(=S)Nc2ccc(F)c(F)c2)c1
inactive: [1]; [7] 12% | [2]; [7] 13% | [3]; [7] 10% | [4]; [7] -2% | [5]; [7] -2% | [6]; [7] 8%
active: [1]; [8] 99% | [1]; at 50.0 µM 99.6% | [2]; [8] 99% | [2]; at 50.0 µM 99.8% | [3]; [8] 99% | [3]; at 50.0 µM 99.7% | [4]; [8] 91% | [4]; at 50.0 µM 99.5% | [5]; [8] 95% | [5]; at 50.0 µM 99.7% | [6]; [8] 99% | [6]; at 50.0 µM 99.7%

COC1CC2CCC(C)[C@](O)(O2)C(=O)C(=O)N2CCCCC2C(=O)OC(C(C)CC2CCC(O)C(OC)C2)CC(=O)C(C)C=C(C)C(OC(=O)CN(C)C)C(OC)C(=O)C(C)CC(C)/C=C/C=C/C=C\1C (stereo not given in full)
inactive: [1]; [7] 37% | [2]; [7] 46% | [5]; [7] 50%
active: [1]; [8] 97% | [1]; at 50.0 µM 89% | [2]; [8] 97% | [2]; at 50.0 µM 92.5% | [3]; [7] 97% | [3]; [8] 96% | [3]; at 50.0 µM 92% | [4]; [7] 95% | [4]; [8] 94% | [4]; at 50.0 µM 85.4% | [5]; [8] 98% | [5]; at 50.0 µM 91.7% | [6]; [7] 97% | [6]; [8] 96% | [6]; at 50.0 µM 89.8%

O=C1c2cccc(O)c2C(=O)c2c(O)cccc21
55% (inactive) and 74.8% (active): [1]; at 50.0 µM
inactive: [1]; [7] 67% | [2]; [7] 28% | [2]; [8] 36% | [2]; at 50.0 µM 38.1% and 42.8% | [3]; [7] 21% | [3]; [8] 50% | [3]; at 50.0 µM 41.6% and 45.6% | [4]; [7] 18% | [4]; [8] 25% | [4]; at 50.0 µM 44.1% and -10.8% | [5]; [7] 24% | [5]; [8] 62% | [5]; at 50.0 µM 42.6% and 39.5% | [6]; [7] 42% | [6]; [8] 66% | [6]; at 50.0 µM 50.4% and 66.1%
active: [1]; [8] 73%

c1cc2c3c(cccc3c1)-c1cnccc1-2
inactive: [1]; [7] 31% | [1]; [8] 54% | [2]; [7] 36% | [3]; [7] -6% | [4]; [7] 48% | [5]; [7] 16% | [6]; [7] 35%
active: [1]; at 50.0 µM 91.1% | [2]; [8] 84% | [2]; at 50.0 µM 92.7% | [3]; [8] 97% | [3]; at 50.0 µM 92.9% | [4]; [8] 97% | [4]; at 50.0 µM 90.8% | [5]; [8] 98% | [5]; at 50.0 µM 92.3% | [6]; [8] 73% | [6]; at 50.0 µM 91.8%

Cc1cc(/C=C/C2CCC3CC(C)CCC3N2CCO)c(C)n1-c1ccccc1 (stereo not given)
active: [1]; [8] 95% | [1]; at 50.0 µM 99.1% | [2]; [8] 99% | [2]; at 50.0 µM 98.8% | [3]; [8] 100% | [3]; at 50.0 µM 99.2% | [4]; [8] 90% | [4]; at 50.0 µM 98.8% | [5]; [8] 98% | [5]; at 50.0 µM 98% | [6]; [8] 97% | [6]; at 50.0 µM 97.9%
inactive: [1]; [7] 16% | [2]; [7] 19% | [3]; [7] 26% | [4]; [7] 12% | [5]; [7] 21% | [6]; [7] 17%

Cn1c2ccccc2c(=O)c2ccccc21
-16.6% (inactive) and 82% (active): [1]; at 50.0 µM
inactive: [1]; [7] 4% | [1]; [8] 38% | [2]; [7] 23% | [2]; [8] 9% | [2]; at 50.0 µM -18.9% and 13.4% | [3]; [7] -5% | [3]; [8] 9% | [3]; at 50.0 µM -17.4% and 18.6% | [4]; [7] -4% | [4]; [8] -2% | [4]; at 50.0 µM -11.3% and -35.4% | [5]; [7] -9% | [5]; [8] 1% | [5]; at 50.0 µM 14.2% and 3.6% | [6]; [7] -1% | [6]; [8] 20% | [6]; at 50.0 µM -28.4% and 31.8%

CSc1ncnc2c1ncn2C1OC(CO)C(O)C1O (stereo not given)
inactive: [1]; [7] 2% | [1]; [8] 9% | [1]; at 50.0 µM 8.95% and 3.25% | [2]; [7] -10% | [2]; [8] -1% | [2]; at 50.0 µM 14.7% and 17.6% | [3]; [7] -5% | [3]; [8] 1% | [3]; at 50.0 µM 3.1% and -2.35% | [4]; [7] -1% | [4]; [8] -3% | [4]; at 50.0 µM 38.9% and -38.6% | [5]; [7] -3% | [5]; [8] -7% | [5]; at 50.0 µM 0.05% and 13.2% | [6]; [7] 14% | [6]; [8] 0% | [6]; at 50.0 µM -10.1% and 1.6%

CCCCCCCCCCCCCCCCOP(=O)(O)OP(=O)(O)OCC1OC(n2ccc(N)nc2=O)C(O)C1O (stereo not given)
-2.65% (inactive) and 89.8% (active): [2]; at 50.0 µM
active: [1]; [7] 97% | [1]; [8] 97% | [2]; [7] 98% | [2]; [8] 98% | [3]; [7] 98% | [3]; [8] 98% | [4]; [7] 92% | [4]; [8] 90% | [5]; [7] 98% | [5]; [8] 98% | [6]; [7] 94% | [6]; [8] 95%
-2% (inactive) and 81.4% (active): [1]; at 50.0 µM
9.5% (inactive) and 84.7% (active): [4]; at 50.0 µM
-9.4% (inactive) and 84.5% (active): [5]; at 50.0 µM
55% (inactive) and 87.5% (active): [3]; at 50.0 µM
33% (inactive) and 90.5% (active): [6]; at 50.0 µM

NC(=O)N/N=C/c1ccc([N+](=O)[O-])o1
active: [1]; [8] 73%
47.3% (inactive) and 71.3% (active): [6]; at 50.0 µM
inactive: [1]; [7] 2% | [1]; at 50.0 µM 32% and 46.6% | [2]; [7] 2% | [2]; [8] 26% | [2]; at 50.0 µM 13.8% and 8.3% | [3]; [7] 4% | [3]; [8] 34% | [3]; at 50.0 µM 56.4% and 48% | [4]; [7] 0% | [4]; [8] 16% | [4]; at 50.0 µM 10.1% and 26.1% | [5]; [7] -3% | [5]; [8] 22% | [5]; at 50.0 µM 10.6% and 51.8% | [6]; [7] 5% | [6]; [8] 50%

O=c1[nH]c(SCc2c(Cl)c(Cl)c(Cl)c(Cl)c2Cl)nc(=S)[nH]1
active: [1]; [8] 76% | [3]; [8] 95% | [3]; at 50.0 µM 92.8% | [6]; [8] 86% | [6]; at 50.0 µM 70.8%
inactive: [1]; [7] 1% | [1]; at 50.0 µM 54.1% | [2]; [7] 10% | [2]; [8] 44% | [2]; at 50.0 µM 38.8% | [3]; [7] 3% | [4]; [7] -36% | [4]; [8] 67% | [4]; at 50.0 µM 43.1% | [5]; [7] 14% | [5]; [8] 55% | [5]; at 50.0 µM 65.8% | [6]; [7] 2%

COc1ccc2c(c1)C(Cc1ccc(Oc3ccc(CC4c5cc(OC)ccc5CC[N+]4(C)C)cc3)cc1)[N+](C)(C)CC2 (stereo not given)
active: [1]; at 50.0 µM 96.8% | [2]; at 50.0 µM 97.2% | [3]; [8] 91% | [3]; at 50.0 µM 99.2% | [4]; at 50.0 µM 72% | [5]; [8] 82% | [5]; at 50.0 µM 84.7% | [6]; [8] 95% | [6]; at 50.0 µM 98.8%
inactive: [1]; [7] -12% | [1]; [8] 62% | [2]; [7] -6% | [2]; [8] 51% | [3]; [7] -7% | [4]; [7] -4% | [4]; [8] 54% | [5]; [7] -3% | [6]; [7] -10%

COC(=O)C(CC(C)=O)CS(=O)(=O)CC(=O)C(=O)Nc1cccc([N+](=O)[O-])c1 (stereo not given)
active: [1]; [8] 98% | [1]; at 50.0 µM 99.5% | [2]; [8] 99% | [2]; at 50.0 µM 99.5% | [3]; [8] 99% | [3]; at 50.0 µM 99.2% | [4]; [8] 98% | [4]; at 50.0 µM 98.2% | [5]; [8] 98% | [5]; at 50.0 µM 99.2% | [6]; [8] 98% | [6]; at 50.0 µM 99.2%
inactive: [1]; [7] 4% | [2]; [7] 3% | [3]; [7] 7% | [4]; [7] 3% | [5]; [7] 5% | [6]; [7] -2%
